Screens from PubChem.
A selection: hits, their analogues and other compounds. The true share with any hit is near 6.1%.
DRD3 agonist: activates the human D3 dopamine receptor | AID 652048 | actives 0.58% (n = 410,000) | D3R DiscoveRx beta-arrestin cells, luminescence, 90 min | P35462 | max activation, %; in the data active = max activation above about 30%
Target sequence (P35462 whole entry, looked up): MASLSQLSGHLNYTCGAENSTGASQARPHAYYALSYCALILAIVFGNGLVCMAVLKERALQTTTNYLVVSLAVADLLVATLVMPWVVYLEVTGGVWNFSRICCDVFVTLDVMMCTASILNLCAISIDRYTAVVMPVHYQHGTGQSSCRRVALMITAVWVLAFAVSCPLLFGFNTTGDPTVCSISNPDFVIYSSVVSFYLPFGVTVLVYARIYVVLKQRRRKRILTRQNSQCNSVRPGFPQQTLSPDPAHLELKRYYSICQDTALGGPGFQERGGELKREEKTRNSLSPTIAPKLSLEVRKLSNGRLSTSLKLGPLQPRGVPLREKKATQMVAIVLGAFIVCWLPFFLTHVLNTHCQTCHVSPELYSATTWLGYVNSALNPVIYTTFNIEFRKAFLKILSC
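Agonist mode: compounds and dopamine controls were applied to plated cells for 90 min at 37 degrees C after an overnight attachment at 1500 cells/well. Luminescent read-out followed 30 - 60 minutes at room temperature with DiscoveRx detection reagent.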
D1 PAM: enhances dopamine response at the human D1 receptor; P21728; HEK293 TREx D1 cells, calcium flux, dopamine EC20 potentiation; potentiation, % at 10 µM; actives 0.036% (n = 360,000); AID 504651; in the data active = potentiation above about 30%
D1 agonist: human D1 receptor agonism | P21728 | HEK293 T-REx D1 cells, calcium flux, agonist mode | actives 1% (n = 360,000) | activation, % at 2 µM; in the data active = activation above about 30%
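Agonism was scored from calcium flux recorded over 180 s (1 read/s) after pintool compound addition, following a 10-cycle baseline. Cells were inducible force-coupled HEK293 TREx D1, plated overnight at 30 C and loaded with no-wash calcium dye.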
D3 antag: D3 dopamine receptor (human) antagonism. P35462. D3R cells, DiscoveRx beta-arrestin luminescence, antagonist mode; hits give low values. max response, negative = inhibition, %. actives 2.5% (n = 360,000). AID 652054; in the data active = max response below about -50%; inconclusive = no clear call, values can overlap the other calls
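Cells expressing the human receptor were seeded at 1500 cells/well, incubated overnight at 37 degrees C in 5% CO2, then exposed to library compounds with dopamine controls for 90 minutes at 37 degrees C before luminescent detection.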
D1 antag: human D1 dopamine receptor antagonism | P21728 | HEK293 TREx D1 cells, calcium flux, dopamine EC80; hits give low values | activity change, negative = inhibition, % at 10 µM | actives 3.2% (n = 360,000) | AID 504652; in the data active = activity change below about -30%
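Allosteric or orthosteric antagonism assessed as attenuation of the calcium response to EC80 dopamine, added 180 s after compound, in induced HEK293 Trex D1 cells loaded with no-wash calcium dye.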
Each line names hits and unclear results; the compound was inactive in the other large screens.

Cc1cccc(CC(=O)NCc2nc3cccnc3n2Cc2ccc(F)cc2)c1	none (no result: D3 antag)
Cc1ccc(NC(=O)C(Cc2ccccc2)NS(=O)(=O)c2cccs2)cc1Cl (stereo unspecified)	D1 antag -42 (no result: D3 antag)
Oc1sc(C=Nc2ccc(F)cc2)c2ccccc12	D1 agonist 131.6
COc1cccc(N2CC(C)Cn3c2nc2c3c(=O)n(CCN3CCOCC3)c(=O)n2C)c1 (stereo unspecified)	D3 antag -64
CS(=O)(=O)c1nc(-c2ccccc2)cc(-c2ccccc2)c1C#N	D3 antag -65.9
CCc1nn(CC(=O)N2CCN(c3cccc(C)c3)C(C)C2)c(=O)c2cc3sccc3n12 (stereo unspecified)	none (no result: D3 antag)
Cc1cc(NS(=O)(=O)c2ccccc2)c([N+](=O)[O-])cc1C	D3 antag -52
O=C(COc1ccc(Cl)cc1)NCc1nnc(SCC(=O)Nc2ccc(F)cc2F)o1	none
Cc1cccc(C)c1NC(=O)CN(C)C(=O)[C@H](C)NC(=O)c1ccco1	D1 antag -80
Cc1nn(C)c(C)c1S(=O)(=O)N1CCCC(C(=O)NCCc2ccc(Cl)cc2)C1 (stereo unspecified)	none
O=C(NC1CC1)C1=C[C@@H](c2c[nH]c3ccccc23)C[C@@H](OCc2ccc(CO)cc2)O1	D3 antag -52.6
O=C(NCCN1CCN(c2ccccc2)CC1)C1CCN(S(=O)(=O)c2cccs2)CC1	DRD3 agonist 45.7
CCc1ccc(NC(=O)C2CCN(C(=O)[C@@H]3Cc4ccccc4CN3)CC2)cc1	D1 agonist 32
Cc1ccc(NC(=O)CSc2nn(-c3ccccc3)c(=S)s2)cc1S(=O)(=O)N(C)C	D3 antag -63
COc1cc(NC(=O)c2cccc3c2C(=O)N(C2CCCCC2)C3)cc(OC)c1	none (no result: D3 antag)
O=C(CSc1n[nH]c(-c2ccccc2Cl)n1)N1CCN(c2ccc(F)cc2)CC1	none (no result: D3 antag)
CCOc1ccccc1C(=O)Nc1cc(-c2nc3cccnc3s2)ccc1C	none (no result: D3 antag)
CCn1c(=O)c2cc(C(=O)N(CC(C)C)CC(C)C)sc2c2ccccc21	none (no result: D3 antag)
C=CCNC(=O)c1onc(CSc2ccccn2)c1C(=O)NCC=C	D1 antag -60
CCn1c(CN2CCC(C)CC2)nc2cc(NC(=O)c3ccc([N+](=O)[O-])cc3)ccc21	DRD3 agonist 60 (no result: D3 antag)
CSc1nc(N)nc2c1ncn2CC(=O)NCc1ccc2[nH]ccc2c1	DRD3 agonist 48 (no result: D1 PAM, D1 agonist, D1 antag)
CCOC(=O)c1c(C)[nH]c(C)c1S(=O)(=O)NCCN1CCN(c2cc(Cl)ccc2C)CC1	D3 antag inconclusive, D1 antag -42
O=C(c1cc(COc2c(F)cccc2F)on1)N1CCC(c2ccncc2)CC1	none
Cc1cc(C)c2c(c1)c(C)cc1nnc(SCC(=O)c3ccccc3)n12	none (no result: D3 antag)
Cc1nn2c(=O)cc(COC(=O)c3ccc(NC(=O)CCc4ccccc4)cc3)nc2s1	none (no result: D3 antag)
CCCCCn1ncc2c3sc(C)cc3n(C)c2c1=O	none (no result: DRD3 agonist, D3 antag)
OC[C@@H](O)[C@H](O)[C@H](O)[C@@H](O)CO	none (no result: D1 PAM, D1 agonist, D3 antag, D1 antag)
CCOC(=O)CNS(=O)(=O)c1ccc(S(=O)(=O)N2CCCC2)cc1	D1 antag -103
COc1ccc(NC(=O)Nc2ccc(F)cc2)cn1	none
Cc1cc(C)nc(CCNC(=O)c2cc(COc3ccc(F)cc3F)on2)n1	D1 antag -34.4
CCCn1c(SCC(=O)c2ccc3c(c2)OCCO3)nnc1-c1ccco1	D1 antag -36
Nc1sc2c([n+]1CCCS(=O)(=O)[O-])CCCC2	D1 antag -31.1
CCOC(=O)C(CC)n1cnc2c(cnn2-c2ccc(Cl)cc2)c1=O (stereo unspecified)	D1 antag -32
CC1(C(=O)Nc2ccc3c(c2)OCCO3)CSCC(=O)N1C1CCN(Cc2ccccc2)CC1 (stereo unspecified)	D3 antag -61.5 (no result: D1 PAM, D1 agonist, D1 antag)
CCCCCOC(=O)c1ccc(OC(=O)c2cncc(Br)c2)cc1	D3 antag -74
COc1cc(O)ccc1-c1nc2cc(C)ccn2c1Nc1ccccc1C	none (no result: D3 antag)
CC(=O)Nc1sc(N/N=C/c2ccc(C)cc2)nc1-c1ccc(C)cc1	none
CCOc1ccccc1CNC(=O)c1ccc2c(c1)sc1nc(-c3cccc(OC)c3)cn12	none (no result: D3 antag)
CCc1cc2c(=O)[nH]c(Cc3ccccc3)nc2s1	none
Cc1ccc(NC(=O)CCCOc2ccccc2)cc1S(=O)(=O)N1CCOCC1	D1 antag -53
CCOc1ccc(NS(=O)(=O)c2ccc(C(=O)NCC(c3ccco3)N3CCCC3)cc2)cc1 (stereo unspecified)	D1 agonist 54 (no result: D1 PAM)
CCC(=O)c1ccc(OCC(O)Cn2nnc3ccccc32)cc1 (stereo unspecified)	none
COc1ccc(NC(=O)c2oc3ccccc3c2NC(=O)Cc2cccs2)c(OC)c1	none (no result: D3 antag)
NC(=S)N/N=C/c1ncc(C(F)(F)F)cc1Cl	D1 agonist 31.2
Cc1cccc(CSC(Nc2ccc(F)cc2)=C(C#N)C#N)c1	D1 antag -35
C=CCNc1ncnc2c1cnn2-c1ccc(C)cc1C	none
CCCCN(CC)CCNC(=O)C1CCCN(c2ncnc3onc(C)c23)C1 (stereo unspecified)	D1 antag -30.2 (no result: D3 antag)
COc1ccc(CCn2c(C(C)C)nc3oc4ccccc4c(=O)c3c2=O)cc1	none
COc1ccc(CCNC(=O)CSc2cn(CCNC(=O)c3ccccc3F)c3ccccc23)cc1OC	none (no result: D3 antag)
Cc1cccc(OCC(=O)N(Cc2ccc(C(C)(C)C)cc2)Cc2ccco2)c1	none (no result: D3 antag)
CCOC(=O)[C@@H]1[C@H]2COc3cc(OC)ccc3[C@H]2N2C(=O)N(c3ccc(Cl)cc3)C(=O)[C@]12C	none (no result: D1 PAM, D1 agonist, D1 antag)
CCOC(=O)c1c(C)[nH]c(C)c1S(=O)(=O)N1CCCC(C(=O)NCc2ccc(C)cc2)C1 (stereo unspecified)	none (no result: D3 antag)
O=C(N/C(=C/c1ccc(Cl)cc1)c1nc2ccccc2[nH]1)c1ccco1	none
CC(=O)C1=C(C)NC(SCC(N)=O)=C(C#N)C1c1cccs1 (stereo unspecified)	D3 antag inconclusive
CC1OC(Nc2ccc(N=Nc3ccccc3)cc2)C(O)C(O)C1O (stereo unspecified)	D1 agonist 31
CN(C)CCOc1ccccc1Cc1ccccc1 (tested in a mixture with another compound)	none (no result: D1 PAM, D1 agonist, D3 antag, D1 antag)
Cc1oc2c(c1C(=O)Nc1ccccc1Br)C1=NCCN1C=N2	none (no result: D3 antag)
O=[N+]([O-])c1ccc(/C=N/N=C/c2ccc([N+](=O)[O-])o2)o1	D3 antag -81.0
CCN1CCN(c2ccc(NC(=O)c3ccc(Br)o3)cc2)CC1	none
COc1ccc(OC)c(-c2cc(C(=O)Nc3c(C)nn(Cc4ccccc4C)c3C)no2)c1	DRD3 agonist 33.3
O=C(O)C1=C[C@@H](c2coc3ccccc3c2=O)C[C@@H](OCc2ccc(CO)cc2)O1	none
CCCCCNC(=O)c1cc(S(=O)(=O)N2CCCCC2)ccc1F	D1 antag -62
O=C(NCc1cccnc1)c1ccc(COc2ccccc2Br)cc1	none
